The full list was thinned out, with hits kept by preference.
DUX4 inh: DUX4-mediated transcription inhibition. 293T-iDUX4 ZSCAN4-Gaussia luciferase reporter, 24 h; active compounds read low. activity change, negative = inhibition, % (concentration not given with the values). 0.8% of 37,000 active. AID 1224904;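 active means mean inhibition of at least 10% in the main channel, exceeding the control channel by a set limit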
Large screens that a line does not name were inactive; ! = not confirmed by another sample.

O=C(C[C@H]1CC[C@@H]2[C@H](COC[C@@H](O)CN2CC2CCCCC2)O1)NCc1ccc(Cl)cc1	none
CCC(=O)N1CC[C@@H]2[C@H](CO)Nc3ccc(C#Cc4ccc(OC)cc4)cc3[C@@H]21	none
O=C(C[C@@H]1CC[C@H]2[C@@H](COC[C@@H](O)CN2Cc2ccccc2)O1)NCc1ccccc1Cl	none
COc1cccc(CN2CC3(CCN(C)CC3)c3c([nH]c4cc(OC)ccc34)[C@@H]2CO)c1	none
C[C@@H]1CCCCO[C@H](CN(C)C(=O)CCC(F)(F)F)[C@@H](C)CN([C@H](C)CO)C(=O)c2cc(NC(=O)Cc3ccccc3)ccc2O1	none
C[C@H]1CN([C@@H](C)CO)C(=O)c2ccccc2-c2ccccc2CO[C@@H]1CN(C)Cc1cccc(C(F)(F)F)c1	DUX4 inh -37
COc1ccc(NC(=O)Nc2ccc3c(c2)[C@H]2C[C@@H](CC(=O)N[C@@H](C)c4ccccc4)O[C@H](CO)[C@H]2O3)cc1	none
C[C@@H]1CN([C@@H](C)CO)C(=O)c2cc(NC(=O)CCN3CCOCC3)ccc2O[C@H]1CN(C)S(=O)(=O)c1cccs1	none
O=C(c1ccc2c(c1)OCO2)N1CC[C@@H]2[C@H](CO)Nc3ccc(C#Cc4ccccc4)cc3[C@@H]21	DUX4 inh -54
COCC(=O)N1CC[C@@H]2[C@H]1c1cc(-c3ccc(C#N)cc3)ccc1N[C@@H]2CO	DUX4 inh -34
CO[C@H]1CN(C)C(=O)c2ccc(NC(=O)Nc3ccccc3F)cc2OC[C@H](C)N(Cc2ccccc2C(=O)O)C[C@@H]1C	none
N#Cc1cccc(-c2ccc([C@H]3[C@H]4CN(S(=O)(=O)c5ccccc5)CCCCN4[C@H]3CO)cc2)c1	none
Cc1cccc(-c2ccc([C@H]3[C@@H](CO)N4CCCCN(Cc5ccncc5)C[C@@H]34)cc2)c1	none
CN(C)CC(=O)Nc1ccc2c(c1)[C@H]1C[C@H](CC(=O)NCc3ccc(-c4ccccc4)cc3)O[C@@H](CO)[C@H]1O2	none
C[C@@H]1CN([C@H](C)CO)C(=O)c2cc(NC(=O)C3CCCCC3)ccc2O[C@@H](C)CCCCO[C@@H]1CN(C)CC1CCCCC1	none
O=C(C[C@H]1CC[C@H]2[C@@H](COC[C@H](O)CN2CC2CCOCC2)O1)NCc1ccc(Cl)cc1	DUX4 inh -29
O=C(C[C@@H]1CC[C@H](NS(=O)(=O)c2ccc(F)cc2)[C@H](CO)O1)NC1CCCCC1	none
COc1ccc2c3c([nH]c2c1)[C@H](CO)N(C(C)=O)CC31CCN(Cc2ccccc2Cl)CC1	none
CN1C(=O)c2cc(NC(=O)Cc3cccs3)ccc2OC[C@@H]2O[C@@H](CC(=O)N[C@@H]3CCN(Cc4ccccc4)C3)CC[C@@H]21	none
c1cncc(-c2ccc(C3[C@@H]4CN(Cc5nccs5)C[C@H]3N4)cc2)c1 (stereo partly drawn)	DUX4 inh -35!
COc1cccc(-c2ccc(C3[C@H]4CNC[C@@H]3N4S(=O)(=O)c3cn(C)cn3)cc2)c1 (stereo partly drawn)	none
CS(=O)(=O)N1CCCCN2[C@@H](CO)[C@H](c3ccc(-c4cccc(C#N)c4)cc3)[C@@H]2C1	none
C[C@H]1CN([C@@H](C)CO)C(=O)c2ccccc2-c2ccccc2CO[C@@H]1CN(C)Cc1ccc(Cl)c(Cl)c1	DUX4 inh -42
C[C@@H]1CN([C@H](C)CO)C(=O)c2ccccc2-c2ccccc2CO[C@@H]1CN(C)Cc1ccc2c(c1)OCO2	none
COc1ccc2c3c([nH]c2c1)[C@H](CO)N(Cc1ccccc1Cl)CC31CCN(C(C)=O)CC1	DUX4 inh -28.0
C[C@@H]1CN([C@@H](C)CO)C(=O)c2ccccc2-c2ccccc2CO[C@H]1CN(C)Cc1cccc(C(=O)O)c1	none
C[C@@H]1CN([C@@H](C)CO)C(=O)c2c(c3ccccc3n2C)-c2ccccc2CO[C@@H]1CN(C)C(=O)Nc1cccc(Cl)c1Cl	DUX4 inh -35
COc1ccccc1CNC(=O)C[C@H]1C[C@H]2c3cc(NC(=O)CN(C)C)ccc3O[C@H]2[C@H](CO)O1	none
C[C@H]1CN([C@@H](C)CO)C(=O)CCCn2nncc2CO[C@@H]1CN(C)Cc1cccc(C(=O)O)c1	none
O=C(C[C@H]1C[C@H]2c3cc(NC(=O)Nc4ccc(C(F)(F)F)cc4)ccc3O[C@H]2[C@H](CO)O1)NCc1ccc2c(c1)OCO2	none
CCC(=O)Nc1ccc2c(c1)C(=O)N(C)C[C@H](OC)[C@@H](C)CN(Cc1nccs1)[C@@H](C)CO2	none
CCCC(=O)N1C[C@@H]2[C@H](c3ccccc31)[C@@H](CO)N2C(=O)Nc1ccccc1	none
CCCC#Cc1ccc([C@H]2[C@H](CO)N3CCCCN(Cc4ccncc4)C[C@@H]23)cc1	none
c1cc(-c2ccc(C3[C@@H]4CN(Cc5nccs5)C[C@H]3N4)cc2)ccn1 (stereo partly drawn)	none
CN1[C@@H]2c3ccc(-c4cccc(F)c4)c(=O)n3C[C@H]1[C@H](CO)[C@H]2C(=O)N1CCOCC1	none
O=C(C1CC1)N1CCCCN2[C@@H](CO)[C@H](c3ccc(-c4cccc(F)c4)cc3)[C@@H]2C1	none
